# Data: PubChem BioAssay (NCI)
# Where “and” joins values, the source holds several entries; their conditions need not be identical. Identical values can stand only once. About 79,000 compounds went through this panel and 15% of them were active in at least one assay; those are over-represented in the sample as a whole. A number with no mark means an inactive call. Calls of active or inactive are those of the source. Cut-off read from the data, not from the text of the source: active = growth inhibition above about 70%; inactive = the rest.
# How the values were obtained:
# [1] = NCI Yeast Anticancer Drug Screen. Data for the rad50 strain (AID 155);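 note: 0% = growth of vehicle-only cultures of the same strain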; details: S. cerevisiae rad50 strain growth inhibition, stronger effect = higher value; at 50.0 µM unless noted
# How it was run: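 Vehicle-treated cultures provide the reference for the growth inhibition reported for compound-exposed, repair-deficient yeast.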
# [2] = NCI Yeast Anticancer Drug Screen. Data for the mec2-1 strain (AID 157); details: S. cerevisiae mec2-1 strain, stronger effect = higher value; at 50.0 µM unless noted
# How it was run: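 Cells of the genetically defined mec2-1 yeast strain are incubated with test compound. Inhibition of growth is calculated against vehicle-treated controls.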
# [3] = NCI Yeast Anticancer Drug Screen. Data for the sgs1 mgt1 strain (AID 161);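 note: 0% = growth of cultures given vehicle only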; details: S. cerevisiae sgs1 mgt1 strain, stronger effect = higher value; at 50.0 µM unless noted
# How it was run: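 Read-out: growth inhibition vs vehicle controls. Cells: mutant yeast strain deficient in DNA damage repair.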
# [4] = NCI Yeast Anticancer Drug Screen. Data for the cln2 rad14 strain (AID 165);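 note: 0% = growth equal to vehicle treated cultures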; details: S. cerevisiae cln2 rad14 strain, stronger effect = higher value; at 50.0 µM unless noted
# How it was run: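 The screen exposed genetically defined yeast (cln2 rad14) to test compounds and scored growth inhibition relative to vehicle-treated controls.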
# [5] = NCI Yeast Anticancer Drug Screen. Data for the bub3 strain (AID 167); details: S. cerevisiae bub3 mutant strain, stronger effect = higher value; at 50.0 µM unless noted
# How it was run: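 Mutant yeast screening strain plus compound; vehicle-treated cultures serve as the 0% inhibition reference.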
# [6] = NCI Yeast Anticancer Drug Screen. Data for the mlh1 rad18 strain (AID 175); details: S. cerevisiae mlh1 rad18 strain growth inhibition, stronger effect = higher value; at 50.0 µM unless noted
# How it was run: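 Compound-treated yeast growth, normalised to vehicle controls. Strain bears defined DNA repair mutations.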
Structure (SMILES),growth inhibition [1],growth inhibition [2],growth inhibition [3],growth inhibition [4] [%],growth inhibition [5] [%],growth inhibition [6]
CCC(C)C/C(C)=N/Nc1ccc([N+](=O)[O-])cc1[N+](=O)[O-] (configuration not stated),-0.4%,7.85%,0.65%,-16.4,12.7,-6.25%
CC(=O)CCOC(=O)c1cc([N+](=O)[O-])cc([N+](=O)[O-])c1,13.2%,-4.1%,14.4%,2.6,16.9,3%
CN(C)c1ccc(O[Si](Oc2ccc(N(C)C)cc2)(Oc2ccc(N(C)C)cc2)Oc2ccc(N(C)C)cc2)cc1,27.6%,37.2%,25.8%,29.4,14.3,43.8%
COc1cc2c(cc1OC)C1CC3(CCN1CC2)CC(=O)NC3=O (configuration not stated),-8.65%,-5.5%,-4.75%,-78.8,-11.9,1.35%
CN(C)N=Nc1ccc(/C=C/C(=O)O)cc1,15.2%,4.8%,11.4%,1.65,8.55,-4.95%
Cc1cnc2ccccc2c1/C=C/c1ccc(N(C)C)cc1,-6.15%,-0.1%,1.55%,-121,14.1,14.1%
C/C(CC1(O)C(=O)Nc2ccccc21)=N\O (configuration not stated),-1.95% and -34.7%,-8.5% and -46.1%,-30.6%,8.6,-16.2,6.55% and -10%
CCOC(=O)CC(CC(=O)OCC)NC(=O)c1ccc(N(C)C(=O)OCc2ccccc2)cc1,40.1%,5.55%,34.9%,32.9,14.7,39.9%
NC(=O)c1c(NC=O)ncn1C1OCC(O)C(O)C1O (configuration not stated),-7.95%,-3.85%,2%,-42,-1.3,12.8%
COc1ccc(/C=N/NC(=O)c2ccccc2)c(OC)c1,17.1%,0%,6.65%,17.7,28.2,9.3%
COc1ccc(C2S/C(=C\c3ccc([N+](=O)[O-])cc3)C(=O)N2NC(=O)Cc2ccccc2)cc1 (configuration not stated),17.9%,-7.95%,2.9%,-23.8,11.4,8.65%
COC(=O)C1C(O)C(C)C(O)C(C)(O)/C=C/C=C(C)C(=O)Nc2c(C)c(OC(C)=O)c3c(c2O)C(=O)C(C)=C2OCOC(=C23)C(C)=CC(C)(O)C(O)C(C)C1OC(C)=O (configuration not stated),4.6%,-19.9%,5.5%,4.05,3.05,18.8%
Nc1cccc2c1nc(NCCO)c1ccccc12,23.8%,3.5%,-15.6%,-4.5,10.7,49.1%
COc1nc2nccnc2c(=O)n1C,-18.2%,-4.65%,-16.5%,14.4,-7.55,-3.3%
CC(C)C1=CCC2C(=C1)CCC1C(C)(N=C=O)CCCC21C (configuration not stated),-28.6%,-10.1%,-7.7%,-51.8,38.8,-4%
N#CC(C#N)=C1SC(=Nc2ccccc2)C(=Nc2ccccc2)N1c1ccccc1,11.6%,6.05%,19.2%,7.1,21.6,16.4%
ClCCCSSCCCCl,24.1%,21.2%,20.4%,-7.95,14.4,3.85%
COc1ccc2c(c1OC(C)=O)-c1cc(OC(C)=O)cc3c1C(C2)N(C(=O)CBr)CC3 (configuration not stated),62%,54.2%,70.2% (active),36,20.5,59.4%
NCC(=O)c1ccc(CCC(=O)O)cc1,3.1%,-0.25%,-0.75%,0.25,6.3,2.6%

Structure (SMILES),growth inhibition [1],growth inhibition [2],growth inhibition [3],growth inhibition [4] [%],growth inhibition [5] [%],growth inhibition [6]
O=C(CC(=O)c1ccc(OC(=O)c2ccccc2)cc1O)c1ccccc1,-12.7%,-4.95%,-2.8%,-16.1,8,-27.6%
O=C1CCC(=O)N1CNc1cccc(NCN2C(=O)CCC2=O)c1,-5.35%,-30.9%,11.9%,10.5,3.9,-4.6%
O=C(C[n+]1ccccc1)c1ccc(O)c(I)c1,-5.4%,7.65%,21.9%,21.7,0.35,7.4%
CC1=NN(c2ccccc2)C(=O)C1O (configuration not stated),12.1%,16.2%,-6.05%,-25.4,-10.6,2.5%
O=c1cc(C(F)(F)F)[nH]c2ccc(F)cc12,1.95%,-10.4%,6.4%,-27.6,-27,7.55%
O=CNCC(=O)O,15.6%,-3.75%,-15.5%,-0.7,-2.55,7.9%
CC(=O)Nc1ccc(S(=O)(=O)NC(C)=O)cc1,-5.8%,-8.75%,-2.7%,-20.4,6.7,12.6%
CN(C)c1nc(N(C)C)nc(N(C)CN(C)c2ccc(Cl)cc2)n1,-11.3%,-23.3%,-26.8%,-11.3,-49,-16.4%
O=C(Nc1ccc(O)cc1)c1ccc([N+](=O)[O-])cc1,-1.75%,6.6%,3.35%,0.05,9.05,-2.2%
COc1ccc2[nH]c3c(C)c4c(c(C)c3c2c1)CN(C)C=C4,45.6%,48.2%,62.7%,21.2,65.8,8.95%
O=C(COCC(=O)N/N=C/C=C/c1ccccc1)N/N=C/C=C/c1ccccc1,7.7%,-6.3%,-0.65%,3.35,-2.95,19.2%
N#CC(C#N)N=O (tested in a mixture with another compound),-4.1%,-15.3%,-15.2%,-19.7,-6.9,-6.25%
Clc1nc(-c2ccccc2)ns1,1.9%,-9.3%,-12.7%,1.45,-6.85,-10.4%
COc1ccc(C)cc1Sc1ccc([N+](=O)[O-])cc1C,0.65%,-17.9%,-8.35%,-19.2,8.95,-19.2%
CC(C)=NNC(=O)c1ccc(N)cc1,36.1%,15%,14.4%,15.8,22.1,15.3%
CCOC(=O)c1sc(N)nc1N1CCCC1,1.65%,-23.9%,-9.65%,10.1,7,-2.25%
CC(C)(CO)CNC(=O)C(C)(C)CO,7.8%,14.1%,-5%,21.1,16.8,-4.4%
O=C(CO[N+](=O)[O-])OC/C=C/c1ccccc1,-4.25%,5.35%,-2%,-0.65,2.55,8.6%
